# PubChem BioAssay (NCATS)
# Results filed as inconclusive are left out. The source made the active and inactive calls. Calls follow the shape of the dose curve; as a rule, active = well fitted inhibition curve with a large enough effect; inconclusive = small, poorly fitted or top-dose-only effect; inactive = flat fitted curve, though single readings scatter. Bridge positions count the residues as written; N and C are the ends. Square brackets hold non-standard residues; d marks the D form. Peptide text beside a SMILES is read from it. hArg = N=C(N)NCCCC[C@H](N)C(=O)O; Mpa = O=C(O)CCS
# System: CRL-7250
# Assay: qHTS assay to identify novel small-molecules to repurpose for Merkel cell carcinoma treatment (AID 1296009); also: nearly all actives have a fitted effect of over 60% in size
# Conditions: MCC and control cell lines, CellTiter-Glo viability, 72 h; at 44.8 µM (top of the series) unless noted
# How it was run: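 Luminescence from CellTiter-Glo, read 10 min after addition at room temperature, reported viability following a 72 hr, 37 degree celsius treatment with NPC or MIPE compounds in titration; values normalized to plate controls.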
row,SMILES,outcome
1,CO[C@@H]1[C@@H](O[C@@H]2O[C@H](C)[C@@H](O[C@H]3C[C@@](C)(O)[C@@H](O)[C@H](C)O3)[C@H](N(C)C)[C@H]2O)[C@@H](CC=O)C[C@@H](C)[C@@H](O[C@@H]2CC[C@H](N(C)C)[C@@H](C)O2)/C=C/C=C/C[C@@H](C)OC(=O)C[C@H]1OC(C)=O,inactive
2,COc1ccc(CN2CCN(C(c3ccc(F)cc3)c3ccc(F)cc3)CC2)c(OC)c1OC,inactive
3,CN(C)CCOc1ccccc1Cc1ccccc1,inactive
4,O=C(/C=C/c1ccccc1)NCCO,inactive
5,CC(=O)SC[C@@H](Cc1ccccc1)C(=O)NCC(=O)OCc1ccccc1,inactive
6,Cn1cc(C(=O)[C@@H]2CCc3nc[nH]c3C2)c2ccccc21,inactive
7,Nc1ccc(N=Nc2ccccc2)c(N)n1,inactive
8,COc1ccc2c(c1)c(CC(=O)O)c(C)n2C(=O)c1ccc(Cl)cc1,inactive
9,O=C1CC2(CCCC2)CC(=O)N1CCCCN1CCN(c2ncccn2)CC1,inactive
10,CCc1cc2cc(OC)c(OC)cc2c(Cc2ccccc2)n1,inactive
11,Nc1nc2ncc(CNc3ccc(C(=O)N[C@@H](CCC(=O)O)C(=O)O)cc3)nc2c(=O)[nH]1,inactive
12,Cc1cc(O)c(C)c(C)c1O,inactive
13,CCOC(=O)[C@H](CCc1ccccc1)N[C@H]1CS[C@H](c2cccs2)CN(CC(=O)O)C1=O,inactive
14,CCCCCCCCCCCCCCCCCCOCC(O)CO (configuration not stated),inactive
15,CCOC(=O)C1=C[C@]2(CC)CCCN3CCc4c(n1c1ccccc41)[C@@H]32,inactive
16,CC(=O)[C@@]1(O)CC[C@H]2[C@@H]3CCC4=CC(=O)CC[C@]4(C)[C@H]3CC[C@@]21C,inactive
17,NS(=O)(=O)c1cc2c(cc1Cl)NCNS2(=O)=O,inactive
18,CCOC(=O)[C@H](CCc1ccccc1)N[C@@H](C)C(=O)N1C(=O)N(C)C[C@H]1C(=O)O,inactive
19,Cc1[nH]c(=O)c(C#N)cc1-c1ccc2nccn2c1,inactive

row,SMILES,outcome
1,OC(CCN1CCCCC1)(c1ccccc1)c1ccccc1,inactive
2,CCCCN(CCCC)C(C(N)=O)c1ccc(OC)cc1 (configuration not stated),inactive
3,O=c1[nH]c(=O)c2ccccc2o1,inactive
4,CC(C)C(=O)OCc1cccc(OC(=O)[C@@H]2N3C(=O)[C@@H](NC(=O)Cc4ccccc4)[C@H]3SC2(C)C)c1,inactive
5,Oc1ccc(O)cc1,inactive
6,C=C1C(=C/C=C2\CCC[C@]3(C)[C@@H]([C@H](C)/C=C/[C@@H](O)C4CC4)CC[C@@H]23)C[C@@H](O)C[C@@H]1O,inactive
7,O=C(O)c1cccc(-c2noc(-c3ccccc3F)n2)c1,inactive
8,Clc1ccc(C(Cn2ccnc2)OCc2ccsc2Cl)c(Cl)c1 (configuration not stated),inactive
9,Clc1ccc(C(Cn2ccnc2)OCc2c(Cl)cccc2Cl)c(Cl)c1 (configuration not stated),inactive
10,CC1=C(C(=O)O)N2C(=O)[C@@H](NC(=O)[C@H](N)C3=CCC=CC3)[C@H]2SC1,inactive
11,CCN(CC)CC(=O)OCC(=O)[C@@]1(O)CC[C@H]2[C@@H]3CCC4=CC(=O)CC[C@]4(C)[C@H]3[C@@H](O)C[C@@]21C,inactive
12,NC(CSCC(=O)O)C(=O)O (configuration not stated),inactive
13,NC(=O)[C@@H]1CSSCCC(=O)N[C@@H](CCCCN=C(N)N)C(=O)NCC(=O)N[C@@H](CC(=O)O)C(=O)N[C@@H](Cc2c[nH]c3ccccc23)C(=O)N2CCC[C@H]2C(=O)N1 ([Mpa][hArg]GDWPC-NH2; disulfide 1-7),inactive
14,NC(N)=NCCC[C@H](N)C(=O)O,inactive [at 4.96 µM]
15,CCC(C)(C)c1ccc(CC(C)CN2C[C@@H](C)O[C@@H](C)C2)cc1 (some centres not stated),inactive
16,COc1ccccc1N1CCN(CCCNc2cc(=O)n(C)c(=O)n2C)CC1,inactive
17,CN(C)CCN(Cc1ccccc1)c1ccccn1,inactive
18,COc1ccccc1OC(=O)Oc1ccccc1OC,inactive
